Screening data: PubChem BioAssay, National Center for Advancing Translational Sciences (NCATS)
Shown are actives, neighbours in structure and some others; about 8.9% of the full set was active somewhere.
12-hLO inh: qHTS Assay for Inhibitors of 12-hLO (12-human lipoxygenase); Polyunsaturated fatty acid lipoxygenase ALOX12 (Homo sapiens), P18054; purified 12-hLO, xylenol orange hydroperoxide absorbance; Potency, µM (highest dose often 57.1 µM), for inactives: at the top dose activity change, negative = inhibition, usual class: inhibitors; 0.12% of 150,000 active; AID 1452, 2008; note: potency is the fitted concentration of half-maximal effect; nearly all actives have a fitted effect of over 55% in size
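Hydroperoxide output read as Fe(III)-xylenol orange absorbance, 573-to-405 nm ratio, after 30 min reaction with 40 uM arachidonic acid. Enzyme: 150 nM purified human 12hLO, 15 min compound preincubation; 25 mM Hepes pH 7.0, room temperature.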
NPSR antagonist: qHTS Assay for Antagonists of the Neuropeptide S Receptor: cAMP Signal Transduction. 1% of 220,000 active. Potency, µM (series often up to 38.3 µM), inactives show top-dose activity change, negative = inhibition, actives largely listed as inhibitors. CHO-NPSR cells, cAMP TR-FRET, antagonist mode. Q6W5P4; note: potency is the fitted concentration of half-maximal effect; nearly all actives have a fitted effect of over 50% in size
Target sequence (Q6W5P4 whole entry, looked up): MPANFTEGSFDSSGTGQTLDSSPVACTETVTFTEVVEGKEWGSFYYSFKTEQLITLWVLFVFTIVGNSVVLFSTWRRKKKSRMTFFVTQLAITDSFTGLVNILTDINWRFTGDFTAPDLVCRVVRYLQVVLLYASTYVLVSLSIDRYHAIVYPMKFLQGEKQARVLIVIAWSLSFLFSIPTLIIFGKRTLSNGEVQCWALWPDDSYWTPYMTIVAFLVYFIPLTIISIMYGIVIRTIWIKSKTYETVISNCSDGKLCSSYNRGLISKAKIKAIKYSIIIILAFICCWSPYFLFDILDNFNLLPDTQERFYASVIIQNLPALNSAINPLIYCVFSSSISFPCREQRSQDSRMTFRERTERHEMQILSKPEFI
HPGD inh: qHTS Assay for Inhibitors of HPGD (15-Hydroxyprostaglandin Dehydrogenase); 15-hydroxyprostaglandin dehydrogenase [NAD(+)] (Homo sapiens), P15428; 4.3% of 150,000 active; Potency, µM, for the others: top-dose activity change, negative = inhibition, most hits filed as inhibitors; purified HPGD, NADH fluorescence kinetic, PGE2 substrate; active = well fitted inhibition curve with a large enough effect, not every such curve was filed as active; inconclusive = small, poorly fitted or top-dose-only effect, or another doubt; inactive = no such curve, though single readings can be large or run the other way; note: potency is the fitted concentration of half-maximal effect
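NADH formation kinetics: reaction with 30 uM PGE2 and 1 mM NAD+ (final), 20 nM enzyme, Tris-HCl pH 8 with Tween 20, after 15 min compound preincubation at room temperature. Fluorescence change, last versus first of five reads.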
ALDH1A1 block: qHTS Assay for Inhibitors of Aldehyde Dehydrogenase 1 (ALDH1A1). Aldehyde dehydrogenase 1A1 (Homo sapiens), P00352. Purified ALDH1A1, NADH fluorescence, propionaldehyde substrate. Potency, µM (highest dose often 75.3 µM), inactives show at the top dose activity, negative = inhibition, hits mostly inhibitors. 7.3% of 220,000 active; active = well fitted inhibition curve with a large enough effect, not every such curve was filed as active; inconclusive = small, poorly fitted or top-dose-only effect, or another doubt; inactive = no such curve, though single readings can be large or run the other way;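 note: potency is the fitted concentration of half-maximal effect; plate controls were no enzyme wells and a reference inhibitor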
IMPase Li cell: qHTS Assay for Identifying the Cell-Membrane Permeable IMPase Inhibitors: Potentiation with Lithium; CHO-M1 cells, IP1 TR-FRET (IP-One), carbachol + lithium; Potency, µM (top dose mostly 59.4 µM), without a hit: at the highest dose activity, negative = IMPase inhibition, hits mostly inhibitors; 0.35% of 210,000 active; AID 1457, 2008;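 note: IP1 builds up when IMPase is blocked and the TR-FRET signal falls; potency is the fitted concentration of half-maximal effect; plate controls were basal vehicle for no effect and high inhibitor control for full effect; nearly all actives have a fitted effect of over 50% in size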
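Concentration–response in CHO-M1 cells, lithium-potentiated; 30 min at 37C. IP1 detected by competitive TR-FRET after 10 min lysis at RT. Hill-fitted AC50.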
IMPase cell inh: qHTS Assay for Identifying the Cell-Membrane Permeable IMPase Inhibitors | CHO-M1 cells, IP1 accumulation, HTRF TR-FRET ratio | inhibition (IP1 accumulation), % at 46.1 µM | 120,000 tested, under 10 active | AID 901, 2007; active = well fitted curve in the direction sought with a large enough effect in the signal ratio, not every such curve was filed as active; inconclusive = small, poorly fitted or top-dose-only effect, or a change in a side signal; inactive = no such curve, though single readings can be large or run the other way; the % refers to the signal ratio;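 note: cells stimulated with carbachol in lithium chloride buffer; plate controls were DMSO basal wells for no effect and reference inhibitor wells for full effect; higher means more IMPase inhibition seen as more IP1 and lower FRET ratio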
Target sequence (P97697 whole entry, looked up): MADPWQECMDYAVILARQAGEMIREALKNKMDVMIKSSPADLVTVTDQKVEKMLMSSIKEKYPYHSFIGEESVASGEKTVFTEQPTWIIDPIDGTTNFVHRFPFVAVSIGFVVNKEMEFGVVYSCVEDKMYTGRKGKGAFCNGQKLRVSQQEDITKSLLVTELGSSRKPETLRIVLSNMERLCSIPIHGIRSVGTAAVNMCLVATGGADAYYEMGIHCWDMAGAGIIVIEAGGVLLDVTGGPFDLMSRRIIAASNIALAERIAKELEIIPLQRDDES
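Carbachol-driven Gq signalling in CHO-M1 cells (2000/well) generates IP1. Compounds that block IMPase raise IP1 and so reduce the FRET signal from Eu-anti-IP1 and d2-IP1 after a 10 min room-temperature lysis.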
Numbers without * were called inactive; [ ] = another dose, or the depositor's remark. Unless noted, calls come from the whole dose curve; as a rule, active = well fitted curve in the direction sought with a large enough effect; inconclusive = small, poorly fitted or top-dose-only effect, or another doubt; inactive = no such curve, though single readings can be large; an effect the other way counts as inactive or inconclusive. Unless noted, % is set by controls: 0 for no effect and ±100 for the full control effect.

CCOC(=O)C1=C(c2ccccc2)O/C(=C(\C(=O)OC)C(F)(F)F)S1 was read as 12-hLO inh -1%, NPSR antagonist -17%[46.1 µM], HPGD inh -17%, ALDH1A1 block -6%, IMPase Li cell 45%[38.3 µM] and IMPase cell inh 0.
COc1cc(/C=N/N2C(=O)C3C4C=CC(CC4)C3C2=O)ccc1O (stereo not drawn) was read as NPSR antagonist -33%, ALDH1A1 block 14µM* and IMPase Li cell 23%.
`CCOC(=O)C1C(=O)C=C(c2ccc([N+](=O)[O-])cc2)CC1c1ccccc1` (stereo not drawn) gave 12-hLO inh -6%, NPSR antagonist -19%[46.1 µM], HPGD inh inconclusive, ALDH1A1 block inconclusive, IMPase Li cell 29%[38.3 µM] and IMPase cell inh -1[1.84 µM].
COc1ccc(CSc2ncn[nH]2)cc1[N+](=O)[O-] was read as 12-hLO inh 0%, NPSR antagonist 11%, HPGD inh -7%, ALDH1A1 block inconclusive and IMPase Li cell -6%.
Nc1cc(N)nc(SCC(=O)NCC2CCCO2)n1 (stereo not drawn) was read as 12-hLO inh -5%, NPSR antagonist 0%[46.1 µM], HPGD inh -14%, ALDH1A1 block 1%, IMPase Li cell 2%[38.3 µM] and IMPase cell inh 9.
CC(C)(C)OC(=O)NCCc1nnc(SCC(=O)c2ccc(Cl)cc2)o1 was read as 12-hLO inh -24%, NPSR antagonist -11%[46.1 µM], HPGD inh -15%, ALDH1A1 block 13µM*, IMPase Li cell -3%[38.3 µM] and IMPase cell inh 18.
Screening CCOC(=O)c1[nH]c(C)c(C(=O)Nc2cc(OC)ccc2OC)c1C returned 12-hLO inh 3%, NPSR antagonist 24%[46.1 µM], HPGD inh -12%, ALDH1A1 block -13%, IMPase Li cell -10%[38.3 µM] and IMPase cell inh 1.
`CCC(=O)N(CC(=O)Nc1sc(C)c(C)c1C(N)=O)C1CCCC1` gave NPSR antagonist 4%, ALDH1A1 block 8.9µM* and IMPase Li cell -2%.
For COc1ccc(CN2CCN(C(=O)C3CCC(CNS(=O)(=O)c4ccc(C)cc4)CC3)CC2)c(OC)c1OC (stereo not drawn) the results were NPSR antagonist -8%, ALDH1A1 block 20µM* and IMPase Li cell 20%.
`Cc1sc2c3ccsc3ccc2[n+]1C` gave NPSR antagonist 28%, ALDH1A1 block 4.5µM* and IMPase Li cell 9%.
Screening CC(C)N(C(=O)c1ccc2nc(-c3ccccc3)c(-c3ccccc3)nc2c1)C(C)C returned 12-hLO inh -1%, NPSR antagonist -45%, HPGD inh inconclusive, ALDH1A1 block inconclusive and IMPase Li cell 13%.
For COc1ccc(C(=O)CSc2nnc(-c3ccco3)n2C)cc1 the results were 12-hLO inh -2%, NPSR antagonist 2%[46.1 µM], HPGD inh -4%, ALDH1A1 block inconclusive, IMPase Li cell 4%[38.3 µM] and IMPase cell inh 7.
CCCCN=C(NNc1ccc(Br)cc1)C(=O)OCC was read as 12-hLO inh -26%, NPSR antagonist -17%, HPGD inh -27%, ALDH1A1 block 14µM*, IMPase Li cell 22% and IMPase cell inh 16.
O=C(c1cc2cc(Br)ccc2oc1=O)N1CCCC1 was read as 12-hLO inh -9%, NPSR antagonist 7%[46.1 µM], HPGD inh 20µM*, ALDH1A1 block -5%, IMPase Li cell 17%[38.3 µM] and IMPase cell inh 4.
`CCOC(=O)c1cc(CC)sc1/N=C/C1C(=O)CC(C)(C)CC1=O` gave 12-hLO inh 0%, NPSR antagonist 20%, HPGD inh -4%, ALDH1A1 block 11µM*, IMPase Li cell 8% and IMPase cell inh -4.
CCCOc1ccc(C(=O)NCc2ccco2)cc1 was read as 12-hLO inh 0%, NPSR antagonist -6%[46.1 µM], HPGD inh inconclusive, ALDH1A1 block -3%, IMPase Li cell -8%[38.3 µM] and IMPase cell inh -6.
`CCOC(=O)c1c(C)n(C)c2ccc(O)c(S(=O)(=O)c3ccccc3)c12` gave 12-hLO inh 6%, NPSR antagonist -15%[46.1 µM], HPGD inh -13%, ALDH1A1 block -4%, IMPase Li cell 21%[38.3 µM] and IMPase cell inh 7.
For COc1ccc(C(=O)NCc2ccccc2)cc1Br the results were 12-hLO inh 2%, NPSR antagonist 3%, HPGD inh -16%, ALDH1A1 block 4%, IMPase Li cell -2% and IMPase cell inh -12.
For O=C(c1cc2ccccc2c(=O)o1)N1CCCc2ccccc21 the results were 12-hLO inh -4%, NPSR antagonist -7%[46.1 µM], HPGD inh -5%, ALDH1A1 block 4.5µM*, IMPase Li cell -4%[38.3 µM] and IMPase cell inh 1.
CC(C)(C)C1=CC(=O)C(N2CCOCC2)=CC1=O was read as 12-hLO inh -2%, NPSR antagonist 12%, HPGD inh 1%, ALDH1A1 block -2% and IMPase Li cell 12%.
Screening Cc1ccc(CS(=O)(=O)Cc2ccc(C(=O)NCc3ccco3)o2)cc1 returned 12-hLO inh 2%, NPSR antagonist 5%[46.1 µM], HPGD inh -11%, ALDH1A1 block 5%, IMPase Li cell -12%[38.3 µM] and IMPase cell inh -5.
`COc1ccccc1NC(=O)C(C)N1CCN(C/C=C/c2ccccc2)CC1` (stereo not drawn) gave 12-hLO inh 1%, NPSR antagonist -22%[46.1 µM], HPGD inh -9%, ALDH1A1 block -7%, IMPase Li cell 24%[38.3 µM] and IMPase cell inh 6.
Screening CCOC(=O)c1ccc[n+](C(C)C(=O)c2ccc(-c3ccccc3)cc2)c1 (stereo not drawn) returned 12-hLO inh 5%, NPSR antagonist 3%, HPGD inh -9%, ALDH1A1 block 5.6µM* and IMPase Li cell 14%.
Screening C[C@@H](C(=O)O)[C@H]1C[C@]1(C)[C@H](NC(=O)OCc1ccccc1)c1ccccc1 returned 12-hLO inh 3%, NPSR antagonist 5%, HPGD inh -6%, ALDH1A1 block 7.1µM* and IMPase Li cell 8%.
`O=C(O)c1cccc(Nc2ncnc3ccccc23)c1` gave 12-hLO inh 2%, NPSR antagonist -13%[46.1 µM], HPGD inh -8%, ALDH1A1 block 7%, IMPase Li cell 23%[38.3 µM] and IMPase cell inh 3.
Screening O=C(CSc1nnc2scc(-c3ccccc3)n12)N1CCCc2ccccc21 returned 12-hLO inh 1%, NPSR antagonist -8%[46.1 µM], HPGD inh -9%, ALDH1A1 block 11µM*, IMPase Li cell 32%[38.3 µM] and IMPase cell inh 0.
S=c1[nH]nc(Cc2cccc3ccccc23)o1 was read as 12-hLO inh -2%, NPSR antagonist 3%, HPGD inh inconclusive, ALDH1A1 block 10µM* and IMPase Li cell 0%.
Screening Cn1c(=O)n(C/C=C/c2ccccc2)c(=O)c2c1nc1n2CCCN1c1ccc(F)cc1 returned 12-hLO inh -18%, NPSR antagonist inconclusive, HPGD inh -25%, ALDH1A1 block -5%, IMPase Li cell 15%[38.3 µM] and IMPase cell inh 6.
`O=C(Cn1cnc2ccccc2c1=O)N1CCc2ccccc2C1` gave NPSR antagonist 3%, ALDH1A1 block 2% and IMPase Li cell 4%.
For C=CCNC(=S)N1CCc2c([nH]c3ccccc23)C1C (stereo not drawn) the results were NPSR antagonist -19%, ALDH1A1 block 1% and IMPase Li cell 6%.
